Source: PubChem BioAssay AID1851 (National Center for Advancing Translational Sciences (NCATS), 2009)
The campaign covered roughly 16,000 compounds. About 5,800 (36%) were called active. Roughly 23% stayed inconclusive and do not appear here. Some of the results follow. Values without a mark were called inactive. Calls come from the whole dose curve; as a rule, active = well fitted curve in the direction sought with a large enough effect; inconclusive = small, poorly fitted or top-dose-only effect, or effect the other way; inactive = no such curve, though single readings can be large or run the other way.
% is set by controls: 0 for no effect and ±100 for the full control effect.

These compounds were tested against Cytochrome P450 2C19 (Homo sapiens) (UniProt P33261) (assay: Cytochrome panel assay with activity outcomes). Conditions: recombinant CYP, pro-luciferin dealkylation, luminescence, p450-cyp2c19; series mostly up to 57.1 µM; activity, negative = inhibition: at the top concentration.
Sequence of Cytochrome P450 2C19 (Homo sapiens) (P33261 whole entry, looked up): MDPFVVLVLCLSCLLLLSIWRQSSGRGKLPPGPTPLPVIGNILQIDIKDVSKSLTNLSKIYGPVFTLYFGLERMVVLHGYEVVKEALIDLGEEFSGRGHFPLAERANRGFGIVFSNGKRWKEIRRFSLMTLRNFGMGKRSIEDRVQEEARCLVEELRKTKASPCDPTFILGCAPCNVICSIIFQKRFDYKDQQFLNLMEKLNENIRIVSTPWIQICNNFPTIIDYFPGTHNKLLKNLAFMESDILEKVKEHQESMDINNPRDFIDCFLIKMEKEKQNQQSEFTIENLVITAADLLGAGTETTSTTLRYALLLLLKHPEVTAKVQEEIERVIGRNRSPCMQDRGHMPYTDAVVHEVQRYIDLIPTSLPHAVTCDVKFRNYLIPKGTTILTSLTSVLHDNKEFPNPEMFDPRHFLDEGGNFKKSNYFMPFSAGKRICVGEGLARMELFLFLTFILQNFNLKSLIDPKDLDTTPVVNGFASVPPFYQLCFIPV
In the case of Clc1ccc(-c2ccnc(Oc3cc(Cl)ccc3Cl)n2)cc1, the AC50 was 0.316 µM (active).
CCOC(=O)c1cnn(-c2nc(-c3cccc(F)c3)cs2)c1C(F)(F)F was tested, and the AC50 was 2.82 µM (active).
With Cc1nc2cnc(N(C)C)nc2n(C2CC2)c1=O the “activity, negative = inhibition” value was -29%.
For O=C(O)C1=CC(=C(c2ccc(O)c(C(=O)O)c2)c2ccc(O)c(C(=O)O)c2)C=CC1=O, the AC50 was 25.1 µM (active).
With COC(=O)C1=C(C)C(c2ccc(OC)cc2)NC(=S)N1 (stereo not given) the AC50 was 14.1 µM (active).
Cc1cc2nc3[nH]c4c(Cl)cc(Cl)cc4c3nc2cc1C showed an activity, negative = inhibition of 32.6% [at 11.4 µM].
In the case of Fc1ccc(Nc2ncncc2-c2ccccc2C(F)(F)F)cc1, the AC50 was 7.94 µM (active).
With Cc1cccc(NC(=O)C2CCN(S(=O)(=O)c3cccc4nsnc34)CC2)n1 the AC50 was 10 µM (active).
With CCC/C=C(\CCC)C(NS(C)(=O)=O)c1ccccc1 (stereo not given) the AC50 was 7.94 µM (active).
In the case of Cc1cccc(-c2nc(CN3CCCC(C(=O)NC4CCCCC4)C3)c(C)o2)c1 (stereo not given), the AC50 was 22.4 µM (active).
In the case of CCNc1ncc2nc(-c3ccc(F)cc3)c(=O)n(-c3ccc(OC)cc3)c2n1, the “activity, negative = inhibition” value was -14.2%.
O=C1C2CCC(C(O)C2)N1Cc1ccccc1 (stereo not given) was tested, and the AC50 was 15.8 µM (active).
COC(=O)c1ccccc1-c1ccc(/C=C2\C(=O)N(c3ccccc3)N=C2c2ccccc2)o1 was tested, and the AC50 was 1.41 µM (active).
In the case of CCN1C(=O)C(CC(=O)Nc2ccc(OC)cc2)N(Cc2cccs2)C1=S (stereo not given), the AC50 was 0.355 µM (active).
In the case of Cn1c(=O)c(-c2cccs2)nc2cnc(N3CCNCC3)nc21, the “activity, negative = inhibition” value was -20.8%.
Work on C[C@@H]1C[C@H](C)CN(S(=O)(=O)c2cc(Cl)c(Oc3ccc([N+](=O)[O-])cc3Cl)c(Cl)c2)C1 yielded an activity, negative = inhibition of -27.5% [at 11.4 µM].
In the case of CCCCc1nc(SCC(=O)Nc2ncccn2)n[nH]1, the “activity, negative = inhibition” value was -8.74%.
NNC(=O)CNC(c1ccccc1)c1cc(Br)ccc1NC(=O)c1ccccc1Br (stereo not given) was tested, and the AC50 was 7.08 µM (active).
With CS(=O)(=O)N1CCC2(CC1)CN(Cc1cc(C(F)(F)F)cc(C(F)(F)F)c1)C2 the “activity, negative = inhibition” value was -36%.
With COc1ccc(CCn2c(C)cc(C(=O)CSc3nc(N)cc(=O)[nH]3)c2C)cc1 the AC50 was 3.55 µM (active).
With CN(C(=S)NC(=O)c1ccccc1Br)C1CCCCC1 the AC50 was 7.94 µM (active).
In the case of COc1ccc2[nH]cc(CCNc3cc(-c4ccccc4C(F)(F)F)ncn3)c2c1, the AC50 was 10 µM (active).
With C/C(CCN1CCCc2nc(C)c(C)cc21)=N\O[C@@H](C)CN1CCCCc2nc(C)c(C)cc21 the “activity, negative = inhibition” value was 9.26% [at 11.4 µM].
CO[C@H]1C[C@@H]2C[C@H](O)C[C@@H](CC(=O)O[C@@H](/C=C\CC(C)C)C[C@@H]3CC[C@H](C)[C@@H](C1)O3)O2 was tested, and the “activity, negative = inhibition” value was 2.79% [at 11.4 µM].
For O=C(c1ccccc1-c1nc(-c2ccccc2)no1)N1CCOCC1, the “activity, negative = inhibition” value was -3.39%.
With O=C(CSc1nnc(SCc2cccc3ccccc23)s1)c1ccc2c(c1)OCO2 the AC50 was 2.51 µM (active).
CC(=O)OC[C@@H]1O[C@H](C/C=N\O[C@@H](C)c2cc(-c3c(C)cc(C)cc3C)no2)C=C[C@@H]1OC(C)=O showed an activity, negative = inhibition of -35.1% [at 11.4 µM].
CCOC(=O)c1[nH]c(C(=O)O)c(CCN(CC)CC)c1C was tested, and the “activity, negative = inhibition” value was 7.09%.
With CN(Cc1ccco1)c1ccnc(-c2cccnc2)n1 the AC50 was 6.31 µM (active).
With O=c1nc2ccccc2c2n1C[C@H](CN1CCN(c3ccccc3)CC1)N2 the “activity, negative = inhibition” value was -14.1%.
For Cc1ccc(S(=O)(=O)NC(=O)Nc2ncn[nH]2)cc1, the “activity, negative = inhibition” value was 37.1% [at 11.4 µM].
With Cc1nc2cnc(N3CCOCC3)nc2n(C)c1=O the “activity, negative = inhibition” value was -28.1%.
CCCC1(C(=O)OC)C=C2C(=C(c3ccccc3)C(=O)C2C)CN1 (stereo not given) was tested, and the AC50 was 7.94 µM (active).
For Cc1ccc(NC(=O)CSCC(=O)Nc2ccc(N3CCOCC3)c(Cl)c2)cc1, the AC50 was 14.1 µM (active).
In the case of CN(Cc1ccco1)c1nc(-c2cccc(C#N)c2)nc2ccccc12, the AC50 was 15.8 µM (active).
With CC(C)(C)NC[C@@H](O)c1ccc(O)c(CO)n1 the activity, negative = inhibition was 27.5% [at 11.4 µM].
In the case of CSc1nc(N)nc(-c2cccs2)c1C#N, the AC50 was 7.94 µM (active).
In the case of CCN(CC)CCNC(=O)c1ccc(Cl)c(S(=O)(=O)Nc2ccccc2OC)c1, the “activity, negative = inhibition” value was -26.4%.
With O=C(Oc1ccccc1)N1CCC2(CC1)CCN(c1cccc(-c3ccccc3)c1)CC2 the “activity, negative = inhibition” value was 7.79%.
In the case of Cc1cc([N+](=O)[O-])c(C)c(Br)c1C, the activity, negative = inhibition was 8.85% [at 11.4 µM].
With Cc1ccccc1C(=O)N1CCN(c2ccc([N+](=O)[O-])c(NCc3ccco3)c2)CC1 the AC50 was 3.16 µM (active).
For COc1cccc(Cn2c(=O)c(-c3cccc(C#N)c3)nc3cnc(N4CCN(C)CC4)nc32)c1, the “activity, negative = inhibition” value was 20.9%.
For O=C(N/N=C/c1ccc2cccc(OCc3ccccc3)c2n1)c1ccc(Br)cc1, the AC50 was 3.55 µM (active).
In the case of CCn1c(N2CCN(C(=O)Nc3ccc(F)cc3)CC2)nc2ccccc21, the AC50 was 31.6 µM (active).
For COC(=O)[C@@]1(Cc2ccccc2)[C@H]2c3cc(C(=O)N4CCCC4)n(Cc4c(CO)[nH]cc(C)c4=O)c3C[C@H]2CN1C(=O)c1ccccc1, the AC50 was 10 µM (active).
In the case of CC(C)c1ccc(-c2nnn(CCC(=O)O)n2)cc1, the “activity, negative = inhibition” value was -25.8%.
In the case of CC(C)CC(C(=O)OCC(=O)Nc1ncc(Cl)cc1Cl)N1C(=O)c2ccccc2C1=O (stereo not given), the AC50 was 2.24 µM (active).
In the case of FC(F)(F)c1cccc(NC(=S)Nc2cccc(Cl)c2)c1, the AC50 was 1.78 µM (active).
Work on O=c1oc2cc(N=Cc3ccc4c(c3)OCO4)ccc2c2ccccc12 yielded an activity, negative = inhibition of -3.38% [at 11.4 µM].
COc1ccc(/C=N/NC(=O)C2CCN(c3ncc(C(F)(F)F)cc3Cl)CC2)cc1 was tested, and the “activity, negative = inhibition” value was -2.67%.
In the case of CC1CCN(CCc2nc3cc(NC(=O)NC4CCCCC4)ccc3n2C)CC1, the “activity, negative = inhibition” value was -5.62%.
With COC(=O)[C@@]1(Cc2ccc(OC)cc2)[C@H]2c3cc(C(=O)N4CCCC4)n(CCc4c[nH]c5cc(F)ccc45)c3C[C@H]2CN1C(=O)c1ccccc1 the AC50 was 3.98 µM (active).
CN(C)c1ccc(-c2nccc(NCc3cccs3)n2)cc1 was tested, and the AC50 was 15.8 µM (active).
For OC[C@@H]1O[C@@H](n2cnc3cncnc32)[C@@H](O)[C@H]1O, the “activity, negative = inhibition” value was -17.6%.
CC(C)[C@]1(Cl)CC[C@@H]2[C@]3(C)CCC[C@@](C)(C(=O)O)[C@H]3C[C@H](Cl)[C@@]2(Cl)[C@H]1Cl was tested, and the activity, negative = inhibition was -28.4% [at 11.4 µM].
